# Experimental data as given in PubChem BioAssay AID504706 (National Center for Advancing Translational Sciences (NCATS), 2011).
# Hit rate of the full screen: of about 320,000 compounds, about 200 (0.062%) were called active. About 6% were inconclusive and are not listed. For the sample, actives were picked, then their nearest neighbours and some compounds at random. A number with no mark means an inactive call. Calls follow the shape of the dose curve; as a rule, active = well fitted activation curve with a large enough effect; inconclusive = small, poorly fitted or top-dose-only effect; inactive = no such curve, though single readings can be large or run the other way.
# Experiment: qHTS assay for re-activators of p53 using a Luc reporter; also: nearly all actives have a fitted effect of over 45% in size; as to activity change, positive = activation: % of control where 0% means no effect
# Settings: H1299 p53-A138V BP100-luciferase reporter, luminescence, 24 h; series mostly up to 92.2 µM; activity change, positive = activation: at the top concentration
# From the text: The p53 tumor suppressor plays a key role in suppression of tumorigenesis and in human carcinogenesis. It is frequently found inactivated in human cancers, mainly by point mutation. These point mutations are found in a wide variety of human cancers and a majority of them affect the DNA binding domain of the protein. The point mutations either alter native p53 conformation or abolish DNA contact. Additionally, cancer cells with p53 mutations are more resistant to chemo-radiation therapies. In order to find activators to reactivate this important protein, a cell-based screen for p53-dependent luciferase-reporter expression was developed. A p53-null H1299 lung cancer cell line was stably co-transfected with a temperature sensitive p53 mutant, p53-A138V, and a p53-responsive BP100-luciferase reporter. This cell model has previously been characterized in a gene chip profiling experiment for p53 activation. By lowering the culture temperature from 37 deg C (mutant p53 conformation) to 32 deg C (w.t. p53 conformation), a 30-60 fold increase in activation of luciferase activity is observed. At assay temperate, 37 deg C, basal reporter expression is very low and after the addition of detection reagent, a luminescent read-out is carried out. NIH Chemical Genomics Center [NCGC] NIH Molecular Libraries Probe Production Centers Network [MLPCN] MLPCN Grant: DA031088-01A1 Assay Provider (PI): Yi Sung, University of Michigan at Ann Arbor
# 5ul of 1000 cells per well are dispensed in all wells except column 4, into white solid-bottom TC-treated Kalypsys plates. The cells are kept in Opti-MEM and supplemented with 10% FBS and dispensed using a Multidrop (Thermo). Then using the Kalypsys pin-tool, 23nl of compounds are pinned. The compounds are starting concentration at 10mM, with 1:5 dilution, 4 points, and the control compound nocodazole is pinned in column 1 at 25mM, 1:3 dilution, in duplicate, 25mM nocodazole is pinned in column 2. Please note, all concentrations are working concentrations. 5ul of 1pM purified luciferase enzyme is dispensed using the Kalypsys dispenser in column 4. Plates are incubated for 24 hrs at 37 deg C, 5% CO2, and 95% humidity. Then 4ul of the detection reagent Amplite (ABD Bioquest) is added using the Kalypsys dispenser. Plates are incubated for 10 min at ambient room temperature and are then read on the ViewLux (Perkin Elmer) using a clear filter for a luminescent read-out.
# Potency is read from the fitted curve at half-maximal effect.
Structure (SMILES),Potency,"activity change, positive = activation"
C=CC[C@@H](CC(=O)N[C@H](CO)Cc1ccccc1)C(=O)N[C@H](C)COC(=O)[C@@H](CC=C)Cc1ccc(F)cc1,,3.98%
Cc1noc(C)c1S(=O)(=O)N(C)C[C@H]1Oc2c(NC(=O)Nc3ccc4c(c3)OCO4)cccc2C(=O)N([C@H](C)CO)C[C@@H]1C,,-4.87%
COc1ccc2nc3n(c(=O)c2c1)-c1cc(C)ccc1C(=O)NC3Cc1ccc(O)cc1 (configuration not stated),,3.32%
Cc1cc(C(=O)N/N=C\C(Br)=C\c2ccccc2)c(C)o1,31.6 µM (active),
COc1ccc(C(C(O)C(=O)c2c[nH]c3ccccc23)N2CCN(c3ccccc3)CC2)cc1 (configuration not stated),,-0.0809%
Cc1ccc(C)c(S(=O)(=O)N2CCN(c3ncnc4sccc34)CC2)c1,,-8.28%
CN(C(=O)c1cccc(NC(=O)Cc2ccc([N+](=O)[O-])cc2)c1)C1CCC1,,-5.23%
COc1ccc(CCNC(=O)COC(=O)c2ncc(Cl)c(Cl)c2Cl)cc1OC,,-3.05%
COc1cc(OC)c(C(=O)NNC(=O)c2ccccc2-n2cccc2)cc1OC,,-0.521%
COc1ccc(CNC(=O)C[C@H]2C[C@H](C(=O)N3CCOCC3)[C@@]3(C)c4[nH]c5cc(CCC(=O)N(C)C)ccc5c4CCN3C2=O)cc1OC,,12.8%
COc1ccc2[nH]c3c(c2c1)CCN1C(=O)C(CC(=O)NCCCN(C)C)C[C@H](C(=O)N2CCOCC2)[C@@]31CCC1CCCC1 (some centres not stated),,-5.21%
O=C(C[C@H]1C[C@H](C(=O)N2CCOCC2)[C@@]2(CCC3CCCC3)c3[nH]c4ccc(Cl)cc4c3CCN2C1=O)NCc1ccco1,,-4.21%
CSc1ccc(/C=N\NC(=O)CC(=O)NC(C)C)cc1,,1.21%
CC[C@]1(C(=O)OC)[C@H]2C(=O)N(C)C(=O)[C@H]2[C@H]2CN(C)C(=NCc3ccccc3)N21,,-0.397%
Cc1ccc(C(=O)NCC(=O)NC2CC2)cc1,,4.8%
O=C1OC[C@@H]2CCCN2C(=O)[C@H](CC(=O)N(CCO)Cc2ccccc2)C/C=C\CC[C@@H]1Cc1ccc(F)cc1,,5.47%
CC(=C/c1ccccc1)/C=N/NC(=O)c1cc(C)oc1C,11.2 µM (active),
O=C(CCc1nc2ccccc2c(=O)[nH]1)OCC(=O)c1cccc(Cl)c1,,-1.1%
Cc1ccc(NC(=O)C2CCC(C(C)(C)C)CC2)cc1S(=O)(=O)N1CCOCC1 (configuration not stated),,11.4%
CC(=O)Nc1ccc(C(=O)/C=C/c2ccc[nH]2)cc1,,9.7%
O=C(Cn1cc(C(F)(F)F)ccc1=O)Nc1ccc2c(c1)OCCO2,,-1.81%

Structure (SMILES),Potency,"activity change, positive = activation"
C=CCC[C@H](Cc1ccc(F)cc1)C(=O)OC[C@@H](Cc1c[nH]c2ccccc12)NC(=O)[C@H](CC=C)CC(=O)N[C@H](CO)Cc1ccccc1,,-2.92%
CN1C(=O)[C@H]2[C@@H](/C=C/c3ccccc3)N3C(=O)CN(Cc4ccc(-c5ccccc5)cc4)C(=O)[C@@]3(C)[C@H]2C1=O,,0.747%
CCCc1nc2ccccc2c(C(=O)OCC(=O)c2ccc3c(c2)NC(=O)CO3)c1CC,,3.69%
Cc1nc2cc(-c3ccc(F)cc3)nn2c(N2CCOCC2)c1C,,15.1%
O=C1N[C@@H](c2ccccc2)COC(=O)[C@H](Cc2ccc(F)cc2)C/C=C\C[C@@H]1CC(=O)N(CCO)Cc1ccccc1,,-3.96%
CCN(C[C@H]1N[C@@](CC)(C(=O)OC)[C@H]2C(=O)N(Cc3ccccc3)C(=O)[C@@H]12)S(=O)(=O)c1ccccc1,,-3.58%
O=C(COC(=O)CSc1ccccc1)Nc1ccc(F)cc1F,,-3.41%
O=C1NC(Cc2ccc(O)cc2)c2nc3ccc(Cl)cc3c(=O)n2-c2ccccc21 (configuration not stated),,3.93%
O=C1CCC/C=C/C[C@@H](CC(=O)N(CCO)Cc2ccccc2)C(=O)NC[C@H](c2ccccc2)O1,,0.64%
CC(=NNC(=O)c1ccc2nc[nH]c2c1)c1ccc(Br)cc1,,5.89%
CC[C@]12c3[nH]c4cc(CCC(=O)N(C)C)ccc4c3CCN1C(=O)[C@@H](CC(=O)NCc1ccco1)C[C@@H]2C(=O)N1CCN(C(=O)c2ccco2)CC1,,-0.895%
COc1ccc(-c2nc3cc(C)ccn3c2NC2CCCCC2)cc1SC1CCCCC1,,3.29%
Cc1cc(C(C)(C)C)n2nc(C)c(-c3ccccc3)c2n1,,1.98%
Cc1cccc(-c2noc(-c3ccc(F)cc3)n2)c1,31.6 µM (active),
O=C(Nc1cccnc1Cl)c1cc(-c2ccccc2O)on1,,23.1%
CCN(C(=O)CSc1nnnn1-c1ccc(OC)cc1)C1CCS(=O)(=O)C1 (configuration not stated),,-2.62%
O=C(Nc1ccc(N2CCOCC2)cc1)c1cccc(S(=O)(=O)N2CCOCC2)c1,,-1.76%
O=C(CCc1ccc(S(=O)(=O)N2CCOCC2)cc1)OCC(=O)c1ccc(Br)cc1,,-1.37%
Cc1nn(-c2ccccc2)c(Cl)c1/C=C/C(=O)c1ccc(O)cc1,22.4 µM (active),
Cn1c(N)c(C(=O)COC(=O)c2cccc(S(=O)(=O)N3CCOCC3)c2)c(=O)n(C)c1=O,,3.86%
CC(C)NC(=O)Nc1cccc2c1O[C@@H](CN(C)S(=O)(=O)c1ccc(F)cc1)[C@@H](C)CN([C@H](C)CO)C2=O,,-2.1%

Structure (SMILES),Potency,"activity change, positive = activation"
Cc1cc(NC(=O)CSCC(=O)NC(C)c2ccccc2)no1 (configuration not stated),,-1.81%
CCN(CC(=O)NCc1ccc(F)cc1)S(=O)(=O)c1ccc(Cl)s1,,-4.07%
CCN(CC)c1ccc(C(=O)N/N=C(\C)c2cccc(OC)c2)cc1,,6.61%
CC(C)CC1NC(=O)c2cc(Cl)ccc2-n2c1nc1ccccc1c2=O (configuration not stated),,-4.01%
O=C(N/N=C/c1ccc(Cl)c(Cl)c1)c1ccc2nc[nH]c2c1,,13.3%
CC[C@]12c3[nH]c4cc(CCC(=O)N(C)C)ccc4c3CCN1C(=O)[C@@H](CC(=O)NCCCN(C)C)C[C@@H]2C(=O)N1CCN(C(=O)c2ccco2)CC1,,-0.34%
Cc1ccc(NC(=O)c2cc(-c3ccccc3O)n[nH]2)cc1C,,-0.764%
COc1cccc(/C(C)=N/Nc2ncc(Cl)cc2Cl)c1,5.01 µM (active),
C/C(=N\Nc1ncc(Cl)cc1Cl)c1cccs1,,-0.226%
CC(=O)Nc1ccc(S(=O)(=O)Nc2ccc(N3CCCCC3)cc2)cc1,,7.31%
CC[C@@H]1CCCCc2ccccc2[C@@H](C(=O)C[C@H](O)CC(C)=O)OC1=O,,-0.71%
Cc1ccc(S(=O)(=O)Nc2ccc3c(c2)C(=O)N([C@H](C)CO)C[C@@H](C)[C@@H](CN(C)C(=O)Nc2cccc4ccccc24)O3)cc1,,-4.09%
C[C@@H]1CN([C@@H](C)CO)C(=O)c2cccc(NS(=O)(=O)c3ccc(F)cc3)c2O[C@H]1CN(C)C(=O)NC1CCCCC1,,-3.42%
COc1cc(/C=C/C(=O)Nc2ccc(OC)c(S(=O)(=O)N3CCOCC3)c2)ccc1OCC#N,,-10.6%
COc1ccc2nc3n(c(=O)c2c1)-c1ccc(Cl)cc1C(=O)NC3Cc1ccccc1 (configuration not stated),,-4.22%
Cc1ccc(CNC(=O)Cn2cnc3c(NCc4ccccc4)ncnc32)o1,,-1.49%
COc1ccc2[nH]cc(/C=C(/C#N)S(=O)(=O)c3ccccc3)c2c1,,-3.33%
CC(=O)Nc1ccc(NC(=S)NC(=O)/C=C/c2ccccc2)cc1,,1.32%
COc1ccccc1N(CC(=O)Nc1ccc(C)cc1Cl)S(=O)(=O)c1cccs1,,-6.31%
COc1ccc(-c2nn(-c3ccccc3)cc2/C=N/Nc2ccccn2)cc1OC,,0.301%
CC1O[C@H](OC2C(COC3OC(CO)C(O)[C@H](O)C3O)OC(OC3CC[C@]4(C)C(CC[C@@]5(C)[C@@H]4C=C[C@]46OC[C@@]7(CCC(C)(C)C[C@H]74)C(O)C[C@@]56C)C3(C)C)C(O)C2O)C(O)C(O)C1O (some centres not stated),,0.455%

Structure (SMILES),Potency,"activity change, positive = activation"
C=CC[C@@H](Cc1ccc(F)cc1)C(=O)OC[C@H]1CCCN1C(=O)[C@H](CC=C)CC(=O)N(CCO)Cc1ccccc1,,2.23%
C=CCC[C@H](Cc1ccc(F)cc1)C(=O)OC[C@@H](NC(=O)[C@@H](CC=C)CC(=O)N[C@H](CO)Cc1ccccc1)C(C)(C)C,,-0.891%
COc1ccc(/C=C(\C#N)c2c[nH]c3ccccc23)cc1,31.6 µM (active),
N#CCCN(C(=O)COC(=O)c1ccc2c(c1)OCCO2)c1ccccc1,,-10.6%
C=CCC[C@@H](Cc1ccc(F)cc1)C(=O)O[C@H](CNC(=O)[C@H](CC=C)CC(=O)N(CCO)Cc1ccccc1)c1ccccc1,,2.56%
COc1cccc(CNC(C)C(=O)Nc2ccc(S(=O)(=O)N3CCCC3)cc2)c1 (configuration not stated),,-4.27%
C=CCC[C@@H](Cc1ccc(F)cc1)C(=O)OC[C@@H](C)NC(=O)[C@H](CC=C)CC(=O)N(CCO)Cc1ccccc1,,-7.01%
COC(=O)[C@]1(C)N[C@H](CN(C)C(=O)c2ccc(C(C)(C)C)cc2)[C@@H]2C(=O)N(C)C(=O)[C@@H]21,,0.555%
CC1Sc2ccc(C(=O)NCc3ccccc3Cl)cc2NC1=O (configuration not stated),,0.128%
CCCCNS(=O)(=O)CCNCc1ccccc1OC,,-5.63%
Oc1ccc(/C=N/Nc2ccc(C(F)(F)F)cn2)cc1O,,18.2%
Oc1ccccc1-c1cc(-c2ccc(Cl)cc2)n[nH]1,2.82 µM (active),
C=CC[C@@H](CC(=O)NCCO)C(=O)N[C@H](C)COC(=O)[C@@H](CC=C)CC(=O)OC(C)(C)C,,2.81%
COC(=O)[C@]1(Cc2ccccc2)N[C@H](CN(C)S(=O)(=O)c2ccc(OC(F)(F)F)cc2)[C@@H]2C(=O)N(C)C(=O)[C@@H]21,,21.7%
CC[C@]12c3[nH]c4ccc(Cl)cc4c3CCN1C(=O)[C@@H](CC(=O)NCCCOC)C[C@@H]2C(=O)N1CCN(C(=O)C2CC2)CC1,,1.51%
CNC[C@@H]1Oc2c(NS(C)(=O)=O)cccc2C(=O)N([C@@H](C)CO)C[C@H]1C,,4.35%
CC(=O)c1ccc(NC(=O)CSc2nc3ccccc3c(=O)n2CCCN2CCOCC2)cc1,,-10.6%
C#CCOCCOCCOCCNc1nc(N2CCN(C(=O)[C@H](CCCN=C(N)N)n3cc(C(N)[C@@H](C)CC)nn3)CC2)nc(N2CCN(C(=O)[C@H](CO)n3cc([C@@H](N)C(C)C)nn3)CC2)n1 (some centres not stated),,0.362%
CSc1ccc(/C=N/NC(=O)c2cccc(Cl)c2)cc1,10 µM (active),
